Tb PYK inh: qHTS of Trypanosoma Brucei Inhibitors. TbPYK enzyme, Kinase-Glo Plus ATP luminescence, 45 min. 410,000 compounds, 0.12% hits. Potency, µM (series often up to 76.8 µM), inactives show top-dose activity, negative = inhibition, usual class: inhibitors. AID 624173, 2012; further: on the % scale 0 is the no-effect control and ±100 the full control effect; nearly all actives have a fitted effect of over 50% in size
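Assay buffer: 50 mM TEA pH 7.2, 100 mM KCl, 10 mM MgCl2, 0.05% BSA, 0.01% Tween-20. Pyruvate kinase from T. brucei plus substrate met compound, then ADP (130 uM final). Luminescence was read post 45 min RT.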
Sm TGR inh: qHTS Assay for the Inhibitors of Schistosoma Mansoni Peroxiredoxins; AID 485364, 2010; Potency, µM (titrated, usually from 114 µM), inactives show top-dose activity change, negative = inhibition, hits mostly inhibitors; Schistosoma mansoni thioredoxin glutathione reductase (TGR), Q962Y6; purified TGR, DTNB reduction, TNB absorbance 405 nm; 360,000 compounds, 3% hits; further: on the % scale 0 is the no-effect control and ±100 the full control effect; nearly all actives have a fitted effect of over 60% in size
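Kinetic colorimetric format: TGR-catalysed, NADPH-driven DTNB reduction monitored via TNB absorbance. Enzyme dispensed at 20 nM; compound exposure 15 min at room temperature before reaction start.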
AmpC detergent: qHTS Inhibitors of AmpC Beta-Lactamase (assay with detergent); P00811; AmpC hydrolysis of nitrocefin, absorbance 480 nm, 0.01% Triton; Potency, µM (highest dose often 114 µM), for the others: at the top dose activity change, negative = inhibition, usual class: inhibitors; 370,000 compounds, 0.041% hits; AID 485294, 2010;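 further: 0% = no-compound wells and -100% = no-enzyme wells; nearly all actives have a fitted effect of over 25% in size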
Target sequence (P00811 whole entry, looked up): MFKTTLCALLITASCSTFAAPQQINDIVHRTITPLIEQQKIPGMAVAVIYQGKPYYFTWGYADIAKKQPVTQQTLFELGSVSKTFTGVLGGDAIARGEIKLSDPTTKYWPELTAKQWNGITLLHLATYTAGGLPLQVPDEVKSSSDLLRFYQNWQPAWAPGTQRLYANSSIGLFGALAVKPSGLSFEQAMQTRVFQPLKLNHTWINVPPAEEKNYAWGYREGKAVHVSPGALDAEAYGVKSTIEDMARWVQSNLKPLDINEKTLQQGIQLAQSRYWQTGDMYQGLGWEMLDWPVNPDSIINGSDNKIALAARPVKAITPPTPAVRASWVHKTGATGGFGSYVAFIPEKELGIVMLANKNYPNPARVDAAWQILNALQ
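20 mM phosphate pH 7.0 + 0.01% (detergent screen) or 0.0001% Triton X-100; 5.3 nM AmpC reagent; cpd preinc 15 min RT; nitrocefin (800 uM stock) to start; A480 q20 s × 4 min; Activity was normalised to no-enzyme and no-compound control wells.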
AmpC no deterg: qHTS Inhibitors of AmpC Beta-Lactamase (assay without detergent) | P00811 | 330,000 compounds, 0.52% hits | AmpC nitrocefin hydrolysis, absorbance 480 nm, 0.0001% Triton | AID 485341, 2010 | Potency, µM (highest dose often 57.1 µM), without a hit: at the highest dose activity change, negative = inhibition, most hits filed as inhibitors;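 further: plate controls were no compound for no effect and no enzyme for full effect; nearly all actives have a fitted effect of over 20% in size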
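AmpC (5.3 nM in the dispensed reagent) in 20 mM phosphate pH 7.0 with 0.01% (detergent screen) or 0.0001% Triton X-100 was preincubated with compounds for 15 min at room temperature. Nitrocefin was then added from an 800 uM solution, and hydrolysis was followed at 480 nm.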
SARS PLP yeast: qHTS of Yeast-based Assay for SARS-CoV PLP; 330,000 compounds, 0.19% hits; AID 485353, 2010; S. cerevisiae expressing SARS-CoV PLpro, growth rescue; Potency, µM (doses to about 32.9 µM), without a hit: at the highest dose activity, positive = growth rescue, actives largely listed as activators; calls by dose curve; further: 0% is about no effect; nearly all actives have a fitted effect of over 55% in size
RE007 growth inh: qHTS Assay for Inhibitors of the HIV-1 protein Vpr; S. pombe RE007 Vpr strain, BacTiter-Glo ATP luminescence, 24 h; 360,000 compounds, 0.21% hits; Potency, µM (titrated, usually from 92.2 µM), without a hit: top-dose activity change, negative = less growth, actives largely listed as inhibitors; active means well fitted falling curve with a large enough effect; inconclusive means small, poorly fitted or top-dose-only effect; inactive means no such curve, though single readings can be large or run the other way; further: on the % scale 0 is the no-effect control and ±100 the full control effect; nearly all actives have a fitted effect of over 50% in size
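Fission yeast strain RE007, carrying one chromosomally integrated HIV-1 vpr copy, was seeded at OD 0.01 in PMG+AL medium with 23 nL pinned compound. After 24 h at 30 °C and 99% humidity, viability was read by BacTiter-Glo luminescence.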
* hit, by the source's call; ? = inconclusive; . = no result given; [ ] = remark or other dose. A selection: hits, their analogues and other compounds. The true share with any hit is near 3.3%. Unless noted, the call rests on the fitted dose curve; in most records, active means well fitted curve in the direction sought with a large enough effect; inconclusive means small, poorly fitted or top-dose-only effect, or another doubt; inactive means no such curve, though single readings can be large; an effect the other way counts as inactive or inconclusive. Potency means the concentration at half of the fitted maximal effect.

SMILES	Tb PYK inh	Sm TGR inh	AmpC detergent	AmpC no deterg	SARS PLP yeast	RE007 growth inh
CC(C)C(=O)NC(Nc1cccc([N+](=O)[O-])c1)C(Cl)(Cl)Cl (stereo not given)	0%	.	-5%	?	1%	-7%
CCOc1ccccc1NC(=O)c1nc(S(=O)(=O)Cc2ccccc2)ncc1Cl	5%	3.5µM*	1%	-26%	-1%	3%
CN(C(=S)Nc1ccc(Oc2ccccc2)cc1)c1ccc(O)cc1	-23%	40µM*	-7%	-14%	-21%	4%
Cc1ccccc1C(=O)NC1CCN(CC(=O)Nc2ccc(N(C)C)cc2)CC1	1%	40µM*	?	-1%	6%	-2%
CCC(C)c1ccc(OCC(=O)Nc2ccc(-c3nc4ncccc4o3)cc2)cc1 (stereo not given)	-3%	15%	24%	.	.	.
C=CCn1c(SCC(C)=O)nc2scc(-c3ccco3)c2c1=O	-11%	2.8µM*	-10%	5%	2%	-20%
COc1ccc(CCNc2oc(-c3ccccc3OC)nc2C#N)cc1OC	5%	-4%	-6%	22%	-6%	-12%
Cc1ccc(-c2c(C)c(-c3ccc(F)cc3)nc(N)c2C#N)o1	-12%	28µM*	-15%	-35%	-3%	-20%
Cc1ccc(CSCCNC(=O)CN(c2cc(C)ccc2C)S(C)(=O)=O)cc1	-2%	-3%	?	94%	0%	-4%
CC(=O)NC(c1ccc(Cl)cc1)c1ccc2cccnc2c1O (stereo not given)	-2%	.	.	.	.	?
O=C(Cn1cc2c(n1)CCCCC2)N1CCCCC1	0%	3%	-14%	-18%	-23%	-4%
Cc1ccc2cccc(NC(=S)NC(=O)c3ccccc3)c2n1	1%	-15%	2%	-42%	26%	-9%
CCOc1ccc(-n2c(C)nc3cc(C(=O)NCc4ccc(C)cc4)ccc32)cc1	3%	3%	7%	.	.	.
CCOC(=O)N1CCC(Nc2c(NCCCOC)c(=O)c2=O)CC1	9%	-10%	0%	0.25µM*	29%	12%
CSCC[C@H](NC(=O)[C@@H](Cc1ccc(O[S+](=O)([O-])O)cc1)NC(=O)[C@H](N)CC(=O)O)C(=O)NCC(=O)N[C@@H](Cc1c[nH]c2ccccc12)C(=O)N[C@H](CCSC)C(=O)N[C@H](CC(=O)O)C(=O)N[C@@H](Cc1ccccc1)C(N)=O	-6%	.	.	.	.	.
CC[C@@H]1[C@H]2CCCC(=O)N3CC[C@@H](C[C@@H]1OC(=O)NCc1ccccc1)[C@@H]23	?	35µM*	?	34%	-6%	5%
CCn1c2c(c(=O)n3ncc(C(=O)Nc4ccc(OC(F)(F)F)cc4)c13)CN(Cc1ccc(OC)cc1)CC2	?	9%	15%	.	.	.
CCN(CC)c1ccc(N=Cc2ccc([N+](=O)[O-])o2)cc1	?	35µM*	-12%	-40%	-59%	?
Cc1ccc(C)c(S(=O)(=O)c2nnn3c2nc(NCc2ccc4c(c2)OCO4)c2sccc23)c1	-7%	5%	19%	.	.	.
O=S(=O)(c1ccc(OCC(O)CN2CCN(c3ccccc3O)CC2)cc1)N1CCOCC1 (stereo not given)	-9%	3%	?	28%	-3%	-6%
Cc1cc(C(=O)CSc2nnnn2-c2ccccc2)c(C)n1-c1ccc2c(c1)OCO2	-3%	-18%	4%	-42%	7%	11%
